Bioassay records as filed in PubChem BioAssay.
An excerpt weighted towards active compounds, which were near 4.5% of everything screened.
Rtt109 HAT inh = inhibitors of C. albicans Rtt109/Vps75 HAT, primary screen, biochemical, ThioGlo CoA-SH fluorescence, plate reader; Histone acetyltransferase RTT109 (Candida albicans (strain SC5314 / ATCC MYA-2876)), …; purified Rtt109/Vps75, 4 h; inhibition, % at 34.9 µM; hit rate 0.16% among 330,000;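 active means inhibition of at least 50% in every replicate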
ALR H2O2 inh = inhibitors of human ALR sulfhydryl oxidase, primary screen, biochemical, H2O2 detection, HRP-luminol luminescence, single point. FAD-linked sulfhydryl oxidase ALR (Homo sapiens), P55789. purified ALR, DTT oxidation. inhibition, % (test concentration not listed). hit rate 3.8% among 290,000. AID 485317, 2010;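 active means mean replicate inhibition above about 79%, with every replicate also reaching it, limit read from the data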
Target sequence (P55789 whole entry, looked up): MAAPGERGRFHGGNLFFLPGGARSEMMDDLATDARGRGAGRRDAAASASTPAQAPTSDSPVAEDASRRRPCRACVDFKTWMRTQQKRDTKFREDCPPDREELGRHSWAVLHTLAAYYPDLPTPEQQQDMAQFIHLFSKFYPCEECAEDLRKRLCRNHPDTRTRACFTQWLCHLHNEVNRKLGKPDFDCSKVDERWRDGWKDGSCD
GRK2 aptamer HTS = compounds blocking aptamer binding on GRK2 – biochemical, human GRK2, bead flow cytometry, HTS, primary screen; FAM-aptamer displacement from GRK2; AID 488847, 2010; hit rate 0.59% among 330,000; inhibition of aptamer binding, % at 10 µM;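 active means inhibition of aptamer binding above 40%, roughly 3 SD of noise, on plates passing a quality check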;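 further: median bead fluorescence of bound FAM aptamer so fluorescent compounds give negative values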
Efflux pump inh = inhibitors of Candida efflux pumps in yeast, primary screen, S. cerevisiae, Nile Red, multiplex; S. cerevisiae Candida pump triplex; inhibition, % at 10 µM; hit rate 0.44% among 330,000;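 active means plate passing quality check with inhibition over a set limit, or well fluorescence over plate mean plus 4 SD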;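 further: Nile Red retained in pooled yeast measured as flow cytometry median fluorescence; higher means more Nile Red kept so more efflux inhibition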
HDAC3 inh = HDAC3 deacetylase inhibitors, primary screen, biochemical, fluorescence, cell-free homogeneous; Histone deacetylase 3 (Homo sapiens), O15379; recombinant HDAC3, fluorogenic peptide/trypsin coupled; inhibition, % at 8.3 µM; hit rate 0.15% among 320,000; AID 2718, 2010; in the data active means inhibition above about 26%, passing the limit was not always enough
Rce1 inhib = yeast Rce1p protease inhibitors, primary screen, biochemical, fluorescence, cell-free homogeneous; CAAX prenyl protease 2 (Saccharomyces cerevisiae (strain ATCC 204508 / S288c)), Q03530; yeast membranes, quenched prenylated peptide cleavage fluorescence; hit rate 0.27% among 290,000; calls only;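 active means fall in fluorescence gain of 50% or more versus controls, with final raw signal at or below 3038400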
Target sequence (Q03530 whole entry, looked up): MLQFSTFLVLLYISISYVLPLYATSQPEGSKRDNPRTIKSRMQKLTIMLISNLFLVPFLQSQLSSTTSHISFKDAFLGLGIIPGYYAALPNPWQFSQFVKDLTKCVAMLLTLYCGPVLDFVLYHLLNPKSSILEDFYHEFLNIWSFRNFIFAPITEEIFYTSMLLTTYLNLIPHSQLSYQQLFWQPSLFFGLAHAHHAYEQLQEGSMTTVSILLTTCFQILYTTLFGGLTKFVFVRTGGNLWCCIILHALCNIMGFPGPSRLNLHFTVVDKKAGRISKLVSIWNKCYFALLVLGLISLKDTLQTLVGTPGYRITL
GRK2 CP1 = GRK2 aptamer-displacing inhibitors, retest, confirmation, biochemical, cherry pick 1, bead flow cytometry. shares compounds with GRK2 aptamer HTS. bead-bound GRK2, FAM-aptamer displacement. aptamer displacement, % at 10 µM. hit rate 4% among 2,000;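 active means aptamer displacement above 40%, near three times the noise of non-fluorescent compounds, on plates passing quality checks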;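 further: negative values mostly reflect intrinsic compound fluorescence rather than true enhancement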
Aptamer quench = fluorescent aptamer quenching in GRK2 counter-screen dose response; fluorescence change (kMESF span), kMESF (concentration not given with the values); 110 tested, under 10 active; shares compounds with GRK2 aptamer HTS; Fluorescent RNA aptamer beads, flow cytometry; active compounds read high;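 active means compounds whose bead fluorescence drops by more than 37 kMESF across the dose range, marking them as dye quenchers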
Aptamer quench SP = aptamer fluorescence quenching in GRK2 counter-screen. 2,000 tested, under 10 active. fluorescence response (% of DMSO), % at 10 µM. Carboxyfluorescein RNA aptamer on beads, flow cytometry quenching; active compounds read low. shares compounds with GRK2 aptamer HTS;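 active means compounds that quench the bead-bound fluorescent RNA probe, cutting fluorescence to under half of the solvent control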;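 further: counterscreen run without GRK2 so only probe quenching by compound is measured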
GRK2 CP2 = GRK2 aptamer-displacing inhibitors, hit retest, confirmation, biochemical, cherry pick 2, bead flow cytometry | shares compounds with GRK2 aptamer HTS | bead-bound GRK2, FAM-aptamer displacement | inhibition of aptamer binding, % at 10 µM | 360 tested, under 10 active | AID 504782, 2011;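 active means inhibition of aptamer binding above 40%, about triple the noise seen with nonglowing compounds, on plates passing quality control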;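 further: negative values mostly come from compounds that fluoresce themselves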
FAM quench CP2 = counter-screen for GRK2 binding hits: quenchers of fluorescent RNA aptamer; 360 tested, under 10 active; shares compounds with GRK2 aptamer HTS; carboxyfluorescein RNA aptamer beads, flow cytometry quenching; active compounds read low; fluorescence response vs DMSO, % at 10 µM;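 active means response vs DMSO under 50%, meaning signal dropped by over half, treated as fluorescence quencher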;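 further: labelled aptamer on streptavidin beads without GRK2 as a quench counter-screen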
FAM quench PS1 = quenchers of FAM-labeled RNA aptamer fluorescence, dose response, artefact control for GRK2 aptamer binding project, biochemical, powder set 1, flow cytometry. shares compounds with GRK2 aptamer HTS. Bead-bound FAM RNA aptamer fluorescence quenching; active compounds read low. fluorescence ratio to DMSO, % at 11.1 µM. 35 tested, under 10 active;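 active means compounds that dim the fluorescent label, raw bead signal shifting by over 33 units between lowest and highest dose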
Numbers stand for hits; – = inactive; · = no result shown.

SMILES | Rtt109 HAT inh | ALR H2O2 inh | GRK2 aptamer HTS | Efflux pump inh | HDAC3 inh | Rce1 inhib | GRK2 CP1 | Aptamer quench SP | others
COc1ccc([N+](=O)[O-])cc1N1C(=O)c2cccnc2C1=O | – | – | – | – | – | – | · | ·
CCOC(=O)/C=C1\SCC(=O)N1CC(=O)NCc1ccc(OC)c(OC)c1 | – | – | 95 | – | – | – | – | –
COc1ccccc1-c1coc2cc(O)cc(O)c2c1=O | – | – | – | – | – | – | · | ·
C=C(C)C(=O)Nc1cccc(C2=NOC3(C2)C[C@@H](C(N)=O)N(C(=O)c2ccc(Cl)cc2)C3)c1 (some centres undefined) | · | – | 97 | – | – | · | 92 | – | Aptamer quench=–
Cc1cccc(NC2=CC(=O)CC(C)(C)C2)c1C | – | – | – | – | – | – | · | ·
CCCOc1ccc(C(=O)CCC(=O)OCC(=O)N2CCN(S(=O)(=O)c3ccc(C)cc3C)CC2)cc1 | – | · | · | · | · | · | · | ·
CCNc1nc(OC)nc(N2CCC(Cc3ccccc3)CC2)n1 | – | – | 100 | – | – | – | · | · | GRK2 CP2=–;FAM quench CP2=–
COc1cc(CCC(=O)NCc2ccc(F)cc2)cc(OC)c1OC | – | – | – | – | – | – | – | –
C/C(=N\OCc1ccc(C#N)cc1)c1ccc(S(=O)(=O)N(C)C)cc1 | – | – | 47 | – | – | – | – | –
CCN(Cc1ccncc1)C(=O)c1cc(COc2ccc(OC)cc2Cl)on1 | – | – | – | – | – | – | · | ·
COc1ccc(NC(=O)c2ccc(-c3ccc(-c4noc(C)n4)cc3C)cc2)cc1N1CCN(C)CC1 | – | – | – | – | – | · | – | –
O=C(NC1CC1)c1cccc(Nc2ccc(-c3ccc4c(c3)OCCO4)nn2)c1 | – | – | – | – | – | – | – | –
CCCOC(=O)CCCN1C(=O)/C(=C2\SC(=S)N(CCCC(=O)OCCC)C2=O)SC1=S | – | – | 60 | – | – | – | – | –
O=C(COc1cc2oc(=O)c3c(c2cc1Cl)CCC3)NCC(O)c1ccccc1 (centres undefined) | – | – | – | – | – | – | · | ·
Cc1cc(CNC(=O)CC2C(=O)NCCN2Cc2ccc(-c3ccccc3)cc2)nn1C (centres undefined) | – | – | – | – | – | – | – | –
COC(=O)c1ccc(C(C(=O)NC2CCCCC2)N(C(=O)Cc2cccs2)C2CC2)cc1 (centres undefined) | – | – | 86 | – | – | – | – | –
NCCCC[C@H]1NC(=O)[C@H](CCC(=O)O)NC(=O)c2cc([N+](=O)[O-])cc(I)c2OCC[C@@H](C(N)=O)NC1=O | · | – | 56 | – | – | · | – | –
COc1ccc(-c2cn[nH]c2-c2ccc(OCC(=O)NN)cc2O)cc1OC | – | – | – | – | – | – | · | ·
